# Measurements taken from PubChem BioAssay (NCI).
# Compounds without any hit were thinned out: in the full panel of roughly 83,000, 20% have a hit.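 Testing used 96-well plates and a 48-hour single-concentration exposure. Example: -40 means 40% of the starting cells died.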 A number with no mark means an inactive call. The source made the active and inactive calls. Rule for the calls: active = growth percent below 10; inactive = the rest.
# Experiments:
# Test in all cases: NCI-60 one-dose screen, 48 h (100 = growth as untreated, 0 = no growth, -100 = all killed)
# Settings in all cases: 10 µM unless noted
# NCI-H23 lung = system: NCI-H23 lung
# NCI-H226 lung = system: NCI-H226 lung
# NCI-H322M lung = system: NCI-H322M lung
# HOP-62 NSCLC = system: HOP-62 NSCLC
# NCI-H460 lung = system: NCI-H460 lung
# HOP-92 NSCLC = system: HOP-92 NSCLC
# NCI-H522 lung = system: NCI-H522 lung
# A549/ATCC NSCLC = system: A549/ATCC NSCLC
# 786-0 renal = system: 786-0 renal
# COLO 205 colon = system: COLO 205 colon
# DU-145 prostate = system: DU-145 prostate
# K-562 leukemia = system: K-562 leukemia
# MALME-3M melanoma = system: MALME-3M melanoma
# MDA-MB-231 breast = system: MDA-MB-231 breast
# RXF 393 renal = system: RXF 393 renal
# SF-268 CNS = system: SF-268 CNS
# SF-295 CNS = system: SF-295 CNS
# SF-539 CNS = system: SF-539 CNS
# UACC-257 melanoma = system: UACC-257 melanoma
# M14 melanoma = system: M14 melanoma
Structure (SMILES),growth (NCI-H23 lung) [%],growth (NCI-H226 lung) [%],growth (NCI-H322M lung) [%],growth (HOP-62 NSCLC) [%],growth (NCI-H460 lung),growth (HOP-92 NSCLC),growth (NCI-H522 lung) [%],growth (A549/ATCC NSCLC) [%],growth (786-0 renal) [%],growth (COLO 205 colon),growth (DU-145 prostate) [%],growth (K-562 leukemia),growth (MALME-3M melanoma),growth (MDA-MB-231 breast),growth (RXF 393 renal),growth (SF-268 CNS) [%],growth (SF-295 CNS),growth (SF-539 CNS),growth (UACC-257 melanoma),growth (M14 melanoma)
CC/C(=C(\CC)c1ccc(OCCN(CC)CC)cc1)c1ccc(OCCN(CC)CC)cc1,40.7,62.7,60.7,36.9,31.8%,-10.2% (active),16.2,37.1,22,4.87% (active),73.9,12.7%,-42.8% (active),5.07% (active),-4.27% (active),55.2,-13.9% (active),-35% (active),-51.8% (active),-0.0375% (active)
NC(CCCC(N)C(=O)c1ccccc1)C(=O)O (stereo not given),98.4,102,87.7,90.3,112%,116%,64.4,92.8,102,104%,105,98.9%,95.9%,109%,112%,99.6,102%,97.5%,82.5%,102%
CC(Cc1cccc(C(F)(F)F)c1)NCCOC(=O)c1ccccc1 (stereo not given),101,98.3,100,102,114%,114%,100,105,97.9,106%,112,94.4%,104%,102%,117%,99.5,98.4%,116%,105%,106%
O=C(NCCNc1nccc(-c2c(-c3cccc(O)c3)nc3sccn23)n1)c1cccc(C(F)(F)F)c1,81,88.5,103,114,85.7%,83.8%,48.5,71.3,89.3,71.1%,91.4,56.2%,0.753% (active),76.2%,79.9%,86.7,69.6%,100%,14.4%,17.5%
CCN(CC)C(=O)C1CCN(C(=O)c2ccccc2)CC1,95.1,94.1,99.4,93.3,104%,98.8%,90.8,104,97.3,106%,109,99.1%,102%,105%,105%,92.7,96.7%,101%,103%,102%
Fc1ccc(Nc2ncnc3ccc(-c4cn[nH]c4)cc23)cc1Cl,80.3,57.1,15.9,66.2,55.5%,54.6%,10.3,49.5,61.5,60.7%,50.8,66.5%,54.9%,63.5%,40.3%,59.6,56.3%,49.7%,89.5%,58.7%
O=c1c2ccccc2sc2c(NCCCNCCO)nc3ccccc3c12,50,44.4,65.8,36.5,-33.5% (active),-1.63% (active),20.9,25.9,41.3,-78.9% (active),16.5,-39.5% (active),-55.3% (active),-10.6% (active),14.2%,37.5,-3.85% (active),54.7%,64%,-61.8% (active)
NC(=S)NNC1CCCCC1,97.6,91.1,87.7,83.2,104%,88.7%,72.3,74.5,99.3,100%,109,87.6%,97.3%,92.1%,107%,97.4,96.4%,96.4%,80.1%,98.4%
